# Vc quorum ag: inducers of Vibrio cholerae quorum light production without autoinducers, primary screen, BH1578 luxS cqsA deficient, single point | 0.16% of 350,000 active | V. cholerae BH1578 lux reporter, luminescence, 6 h | AID 588436, 2011 | activation, % at 18.7 µM; in the data active means activation mostly above about 9.7%, no sharp cut-off
# CCHF vOTU inh-1: CCHFV vOTU protease inhibitors, primary screen, biochemical, Pep-AMC substrate, fluorescence; Crimean-Congo hemorrhagic fever virus L polyprotein viral ovarian tumor (vOTU) protease …; inhibition, % at 11.5 µM; 0.55% of 370,000 active; further: 0% = vehicle wells with enzyme and 100% = no enzyme wells
# TcdB GH inh: TcdB glycohydrolase inhibitors, primary screen, biochemical, single point, plate reader | inhibition, % at 9.99 µM | 0.24% of 350,000 active | Toxin B (Clostridioides difficile), P18177 | TcdB glycohydrolase enzymatic assay; in the data active means inhibition above about 10%
# 3CLpro inhibitor: SARS-CoV 3CLpro protease inhibitors, primary screen, biochemical, quenched FRET; Replicase polyprotein 1ab (Severe acute respiratory syndrome coronavirus), P0C6X7; recombinant SARS-CoV 3CLpro, quenched FRET peptide cleavage; inhibition, % at 6 µM; 0.14% of 290,000 active; in the data active means inhibition above about 12%
# PriA SSB inh: inhibitors of Klebsiella pneumoniae PriA binding to SSB C-terminal tail, primary screen, biochemical, AlphaScreen | PriA–SSB C-terminal tail interaction (Klebsiella pneumoniae) | AlphaScreen SSBct-PriA binding, biotinylated peptide | inhibition, % at 33 µM | 0.6% of 430,000 active | AID 1272365, 2023; in the data active means inhibition mostly above about 37%, no sharp cut-off; inactive means mostly below about 20%;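 further: plate controls were negative control peptide for no effect and reference peptide for full effect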
# DUSP3 inh: VHR1 phosphatase inhibitors, primary screen, biochemical, absorbance, uHTS | Dual specificity protein phosphatase 3 (Homo sapiens), P51452 | recombinant VHR phosphatase, pNPP absorbance | inhibition, % at 13.3 µM | 0.52% of 290,000 active | AID 1654, 2009; in the data active means inhibition above about 50%
# CCHF vOTU inh-2: CCHFV vOTU protease inhibitors, confirmation, biochemical, Pep-AMC substrate, fluorescence. inhibition, % at 11.5 µM. 17% of 1,900 active. AID 686976, 2013. shares compounds with CCHF vOTU inh-1. Recombinant CCHFV vOTU
# * marks the source's active call; other numbers are inactive results; i = inactive; · = no result given. The list is not random: actives were taken first. Their share in the collection is about 1.3%. Unless noted, no stated cut-off is given here; in the data, active means inhibition above about 30%; inactive means the rest.
SMILES,Vc quorum ag,CCHF vOTU inh-1,TcdB GH inh,3CLpro inhibitor,PriA SSB inh,DUSP3 inh,CCHF vOTU inh-2
O=C1c2cccc(Cl)c2C(=O)c2c1cccc2N1CCCC1,i,71*,·,5,-20,·,-14
Cc1c(NC(=O)C(C)OC(=O)c2ccc([N+](=O)[O-])s2)c(=O)n(-c2ccccc2)n1C (stereo unspecified),-1,41*,-2,3,3,0,45*
O=C1Nc2ccccc2-n2nnnc2C1N1CCN(c2ccc(C(F)(F)F)cc2[N+](=O)[O-])CC1 (stereo unspecified),·,32*,2,·,·,·,-6
Cc1ccc(S(=O)(=O)NCC2CCN(C3CCCC3)CC2)cc1C,·,·,·,·,-14,·,·
CN1CCN(CC(=O)n2c3c(c4ccccc42)CCCC3)CC1,-2,45*,·,3,8,35,-1
COc1cc(/C=C2/NC(=O)N(Cc3ccccc3F)C2=O)cc(OC)c1O,0,40*,-12,-1,4,21,-12
CCCCOc1ccc(C(=O)N/C(=C/C=C/c2ccccc2)C(=O)NC)cc1,0,31*,1,-3,9,-11,-3
Cc1ccc2nc(N(CCCN(C)C)C(=O)c3ccc4c(c3)CCCC4)sc2c1,i,-6,·,-3,26,33,·
CCc1nnc(N/N=C/c2c(F)cccc2Cl)n1N,i,87*,-14,1,·,-24,-12
C=CC[C@H](CC(=O)N(CCO)Cc1ccccc1)C(=O)N[C@H](COC(=O)[C@@H](CC=C)Cc1ccc(F)cc1)Cc1c[nH]c2ccccc12,0,31*,2,·,3,·,7
O=[N+]([O-])c1cc(F)c(N2CCc3ccccc3C2)cc1N1CCCCC1,·,·,·,·,54,·,·
COc1ccccc1NS(=O)(=O)c1ccc(N/N=C/c2ccccc2OCC(=O)O)c([N+](=O)[O-])c1,1,30*,1,5,·,16,14
Fc1ccc(-n2ncc3c(Nc4cccc(C(F)(F)F)c4)ncnc32)cc1,·,·,·,·,-26,·,·
N#C/C(=C\Nc1ccc2c(c1)OCCO2)c1nc2ccccc2[nH]1,i,32*,·,1,20,-8,3
CCN(CC)c1ccc(C=Nc2ccc(N(C)C)cc2)c(O)c1,i,74*,·,-1,44,35,-2
COC(=O)[C@]12C[C@H](CC(=O)NCCC(C)C)C(=O)N(CCC3=CCCCC3)C1=C[C@H](C(C)(C)C)O[C@@H]2C,·,30*,-8,·,·,·,5
Cc1nnc(N/N=C/c2ccc(-c3ccccc3F)o2)n1N,-1,79*,-1,6,·,30,5
O=c1c(-c2ccc(Cl)cc2)c(C(F)(F)F)oc2c3c(ccc12)OCN(Cc1cccnc1)C3,·,·,·,·,7,·,·
COc1c[nH]c(C(=O)Nc2ccc3c(c2)OCO3)cc1=O,·,·,·,·,-15,·,·
COc1ccc2c(c1)CCCC2(O)CNC(=O)c1cc(-c2ccco2)on1 (stereo unspecified),·,·,·,·,-4,·,·
CN(c1ccc(Cl)cc1)c1cc(=O)n(C)c2ccccc12,i,18,·,4,-22,27,·
CC1(C(=O)NCc2ccc(C(F)(F)F)cc2)CCN1Cc1c(F)cccc1F (stereo unspecified),i,31*,0,·,·,·,4
CC(O)(CNC(=O)Nc1cccs1)c1ccc(-c2ccccc2)cc1 (stereo unspecified),·,·,·,·,-7,·,·
CCN1CCN(C2=C(NS(=O)(=O)c3ccc(Br)cc3)C(=O)c3ccccc3C2=O)CC1,0,78*,-10,-2,10,34,19
Cc1nnc(SCC(=O)NCc2cccs2)n1-c1ccccc1,i,-8,·,-8,-4,0,·

# Screens (PubChem)
